In PubChem BioAssay (NCI):
The panel holds about 79,000 compounds, 15% with a hit somewhere; the sample as a whole holds those more often. No stated cut-off is given here; in the data, active means growth inhibition above about 70%; inactive means the rest.

What was measured:
[1] = NCI Yeast Anticancer Drug Screen. Data for the rad50 strain (AID 155);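 further: 0% = growth of vehicle-only cultures of the same strain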; conditions: S. cerevisiae rad50 strain growth inhibition; at 50.0 µM; stronger effect = higher value
In short: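 DNA repair mutant yeast, compound exposure, growth read-out; inhibition is taken relative to vehicle.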

[2] = NCI Yeast Anticancer Drug Screen. Data for the mec2-1 strain (AID 157); conditions: S. cerevisiae mec2-1 strain, at 50.0 µM, stronger effect = higher value
In short: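 Test agents were screened against the mec2-1 yeast strain, with defined DNA repair or cell cycle alteration. Growth was scored as inhibition against vehicle-only controls.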

[3] = NCI Yeast Anticancer Drug Screen. Data for the sgs1 mgt1 strain (AID 161);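 further: 0% = growth of cultures given vehicle only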; conditions: S. cerevisiae sgs1 mgt1 strain, at 50.0 µM, stronger effect = higher value
In short: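 Mutant yeast exposed to compound; growth scored against vehicle-only wells.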

[4] = NCI Yeast Anticancer Drug Screen. Data for the cln2 rad14 strain (AID 165);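 further: 0% = growth equal to vehicle treated cultures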; conditions: S. cerevisiae cln2 rad14 strain, at 50.0 µM, stronger effect = higher value
In short: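 Growth of compound-exposed yeast (cln2 rad14 genotype) measured and expressed as inhibition relative to vehicle.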

[5] = NCI Yeast Anticancer Drug Screen. Data for the bub3 strain (AID 167); conditions: S. cerevisiae bub3 mutant strain, at 50.0 µM, stronger effect = higher value
In short: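 In this screen, a yeast mutant lacking normal mitotic checkpoint function is challenged with compound. Relative growth versus vehicle gives the inhibition value.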

[6] = NCI Yeast Anticancer Drug Screen. Data for the mlh1 rad18 strain (AID 175); conditions: S. cerevisiae mlh1 rad18 strain growth inhibition; at 50.0 µM; stronger effect = higher value
In short: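 In this whole-cell yeast screen, a strain with altered DNA damage repair is challenged with compound, and its growth is measured against matched vehicle-treated controls.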

Measured: growth inhibition

O=C(OCC1OC(c2ccccc2)OC2C(COC(=O)c3ccccc3)OC(c3ccccc3)OC12)c1ccccc1 (stereo unspecified)
inactive: [1] 4.4% | [2] 6.1% | [3] -0.6% | [4] 6.7% | [5] 12.4% | [6] 14.1%

CC(C)CC(=O)CC(=O)C(C)(C)C.CC(C)CC(=O)CC(=O)C(C)(C)C.CC(C)CC(=O)CC(=O)C(C)(C)C.CC(C)CC(=O)CC(=O)C(C)(C)C.[Ce]
inactive: [1] 3% | [2] 19% | [3] 55.4% | [4] -16.1% | [5] 2.6% | [6] 47.1%

CC(C)(C)N[P+](Cc1ccc(C[P+](NC(C)(C)C)(NC(C)(C)C)c2ccccc2)cc1)(NC(C)(C)C)c1ccccc1
inactive: [1] -3.05% | [2] -10.1% | [3] -0.9% | [4] -13.5% | [5] -2.1% | [6] 5.45%

O=C(O)CCSC1=CC(=O)C(SCCC(=O)O)=CC1=O
inactive: [1] 5.35% | [2] -13.2% | [3] -1.4% | [4] -75.7% | [5] 4.9% | [6] -15.2%

CC(=O)C1C[C@]2(O)[C@@]3(C)CO[C@]2(C)CC1(O)C3 (stereo partly specified)
inactive: [1] 3.45% | [2] 11.4% | [3] 17.9% | [4] 7.2% | [5] 20.2% | [6] 12.9%

CCOC(=O)NC(Nc1cccc(F)c1)(C(F)(F)F)C(F)(F)F
inactive: [1] 16.8% | [2] -9.05% | [3] -22.4% | [4] 20.9% | [5] -12.3% | [6] 4.9%

Cc1cccc(NC(=O)c2cccc(C(=O)Nc3cccc(C)c3C)c2)c1C
inactive: [1] -12.4% | [2] 0.6% | [3] 17.6% | [4] -15.9% | [5] 5.2% | [6] -21.9%

COc1ccc(C2CC(=O)Oc3cc4c(cc32)OCO4)cc1 (stereo unspecified)
inactive: [1] -10.2% | [2] -8.05% | [3] -11.2% | [4] -11.6% | [5] -2.2% | [6] -15.9%

CCc1c(Cc2[nH]c(C=O)c(C)c2CC)[nH]c(C=O)c1C
inactive: [1] 6.85% | [2] -11.9% | [3] 11.2% | [4] -1.05% | [5] 5.45% | [6] 3.8%

CC(CCC(=O)O)C1CCC2C3CCC4CC(OC=O)CCC4(C)C3CC(=O)C12C (stereo unspecified)
inactive: [1] -5.9% | [2] -3.25% | [3] -12.8% | [4] 0.15% | [5] -1.6% | [6] -13.9%

O=C(CNc1ccccn1)Nn1cnc2ccc(S(=O)(=O)Nc3ccccn3)cc2c1=O
inactive: [1] 32.2% | [2] 28% | [3] 39.4% | [4] -1.1% | [5] 25.6% | [6] 22.6%

COc1cc([N+](=O)[O-])ccc1NC(=O)Nc1ccc(Cl)cc1[N+](=O)[O-]
inactive: [1] -4.8% | [2] 28.1% | [3] 24.6% | [4] -12.6% | [5] 29.4% | [6] 27.1%

CCCCCCCCCSCCS
inactive: [1] -14.1% | [2] 7.4% | [3] 2% | [4] -16.2% | [5] -19.4% | [6] -22.2%

CCOC(=O)c1ccccc1[N+](=O)[O-]
inactive: [1] 22.8% | [2] 23.4% | [3] 8.7% | [4] -11.7% | [5] 6.7% | [6] 18.2%

O=C(Nc1ccccc1-c1ccccc1)c1ccccc1
inactive: [1] 1.15% | [2] -11.5% | [3] 20.1% | [4] 11.3% | [5] 45.4% | [6] 26.9%

COc1ccc(NC(=O)CC(=O)N2N=C(N(CCC#N)c3ccccc3Cl)CC2c2ccccc2)cc1 (stereo unspecified)
inactive: [1] -13.4% | [2] -23.6% | [3] -1% | [4] 10.7% | [5] -4.55% | [6] -28.9%

CCOC(=O)COC(=O)C1C(C(N)=O)N(CC(=O)OCC)CCN1CC(=O)OCC (stereo unspecified)
inactive: [1] 1.85% | [2] 1.9% | [3] -7.9% | [4] -0.85% | [5] -2.45% | [6] 2.25%

CC(=O)CC(=O)CCC(=O)O
inactive: [1] 30.9% | [2] -20.2% | [3] -0.25% | [4] 7.1% | [5] 13.9% | [6] 32.8%

O=C(O)/C=C/c1ccccc1Cl
inactive: [1] -9.7% | [2] 10.1% | [3] -1.3% | [4] -25.8% | [5] 0.8% | [6] -9.9%

Cc1ccccc1-c1nc(/C=C2\C(=O)C=Cc3ccccc32)c(O)o1
inactive: [1] -17.3% | [2] -4.45% | [3] -1.1% | [4] 23.6% | [5] -2.55% | [6] -1.6%

COc1ccc(Nc2ccnc(N)n2)cc1
inactive: [1] 5.15% | [2] -27.4% | [3] 1.25% | [4] -0.35% | [5] 14.2% | [6] -13.2%
